Pf growth 48h – inhibits P. falciparum growth in the first generation, 48 h; P. falciparum luciferase growth in erythrocytes, 48 h; Potency, µM (top dose mostly 28.7 µM), for inactives: at the highest dose activity change, negative = inhibition, most hits filed as inhibitors; hit rate 5.9% among 310,000; AID 504832; also: potency is read from the fitted curve at half-maximal effect; % is scaled to controls: 0 for no effect and ±100 for the full control effect
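Compounds are pin-transferred into medium, infected erythrocytes (2% hematocrit, 0.1% parasitemia final) are added, and plates sit one parasite generation at 37 C in 5% CO2. Detection reagent is then added and luminescence measured.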
Shiga toxin inh – Shiga toxin inhibition; Vero cells, Shiga toxin protein synthesis inhibition reporter; inhibition, % at 38.7 µM; hit rate 9.2% among 290,000; AID 2315; in the data active = inhibition mostly above about 28%, no sharp cut-off; inactive = mostly below about 43%; also: 0% is about no effect
Cycloheximide cs – counter-screen hit for Shiga toxin inhibitors, cycloheximide | cell reporter, cycloheximide protein synthesis inhibition counterscreen | max response, % | hit rate 12% among 300,000 | AID 2314; in the data active = max response mostly above about 13%, no sharp cut-off; inactive = mostly below about 14%; also: read at 38.3 µM for the half of the compounds with a filed dose; 0% is about no effect
Pf growth 96h – P. falciparum growth inhibition at 96 hour, primary screen for plastid delayed-death inhibitors | AID 504834 | Potency, µM (doses to about 28.7 µM), for inactives: at the highest dose activity change, negative = inhibition, usual class: inhibitors | hit rate 6.9% among 320,000 | P. falciparum luciferase reporter growth, 96 h; also: potency is read from the fitted curve at half-maximal effect; % is scaled to controls: 0 for no effect and ±100 for the full control effect
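Parasite growth measured via integrated firefly luciferase reporter in P. falciparum. Infected erythrocytes at 2% hematocrit, 0.05% parasitemia final were treated 96 hours at 37 C under 5% CO2, and luminescence was read.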
Active calls of the source: *; u = inconclusive; x = no result shown; ! = a repeat was not active; [ ] = remark or other dose. Hits are enriched below; roughly 21% of the tested compounds scored in any of these assays. Unless noted, calls follow the shape of the dose curve; as a rule, active = well fitted inhibition curve with a large enough effect; inconclusive = small, poorly fitted or top-dose-only effect, or another doubt; inactive = no such curve, though single readings can be large or run the other way.

SMILES | Pf growth 48h | Shiga toxin inh | Cycloheximide cs | Pf growth 96h
NC(=O)NC(CC(=O)NNC(=O)c1ccccn1)c1ccccc1Cl (configuration not stated) | -24% | x | x | u
Cc1sc2nc(C(C)C)nc(SCC(=O)N3CCN(C(=O)c4ccco4)CC3)c2c1C | 13µM* | -3 | -5 | 11%
COc1ccccc1/C=N/NC(=O)CNC(=O)c1ccccc1 | 0% | 27 | 1 | 13%
O=C(COC(=O)CCCN=C1NS(=O)(=O)c2ccccc21)NNC(=O)c1ccccc1 | 1% | x | x | 23%
OCCn1c(CSc2nnc(-c3ccco3)n2-c2ccccc2)nc2ccc(Cl)cc21 | 12µM* | -8 | -1 | x
CCOc1ccccc1N(C(=O)c1ccco1)C(C(=O)NC1CCCC1)c1cccs1 (configuration not stated) | 0% | 2 | -2 | u
Cc1cccc(NC(=S)NNC(=O)c2csc3c2CCC(C)C3)c1 (configuration not stated) | 59% | 36 | 12 | x
COc1ccc(-c2c(C)nn3c(NC4CCCC4)cc(C)nc23)cc1OC | u | -9 | 0 | u
CC(C)(C)OC(=O)NC1CCN(S(=O)(=O)c2ccc3c(c2)OCCO3)CC1 | 26% | -4 | -3 | -7%
CN1C(C)(C)CC(=NOC(=O)c2ccccc2)CC1(C)C | -20% | -7 | -3 | 10µM*
COc1ccc(OC)c(C2C(C(C)=O)=C(C)Nc3ncnn32)c1 (configuration not stated) | 17% | -7 | -7 | 229%
Cc1ccc(C(=O)OCC(=O)NC(=O)c2ccccc2)o1 | 3% | x | x | 35%
CCOc1cccc(/C=C/c2ccc3cccc(O)c3n2)c1O | -3%[0.00184 µM] | 139* | 27* | 8.3µM*
Cc1ccc(NC(=O)c2cc(-c3ccc(C)o3)nc3ccccc23)cc1 | u | -3 | -1 | -32%
O=C(N/N=C/c1c(O)ccc2ccccc12)c1cccc(C(F)(F)F)c1 | 3.7µM* | -11 | -5 | 2.6µM*
COc1ccc(-c2nn(-c3ccccc3)cc2/C=N/NC(N)=S)cc1OC | 12µM* | 17 | -2 | 15µM*
CNc1c2c(nn1C)CCCC2 | 28% | 17 | -5 | 6µM*!
O=C(c1ccc2c(c1)OCO2)N1CCCCC1 | x | -2 | 7 | x
CC(=O)Nc1ccc(NC(=O)CSc2nc(C)nc3sc(C)c(C)c23)cc1 | -3% | -10 | -3 | 79%
O=C1CC(=C2c3ccccc3-c3ccccc32)C(=O)N1CCCCN1CCN(c2ccccc2)CC1 | 4.1µM* | -10 | -1 | 6.6µM*
CCCCn1c(N2CCCC2)nc2c1c(=O)[nH]c(=O)n2C | -7% | -6 | -4 | -7%
O=C(NCc1ccco1)C1CCN(C(=O)c2cc3sccc3n2Cc2ccc(F)cc2)CC1 | 1.9µM* | 6 | 7 | 6%
O=C1OCc2ccc(NC(=O)c3c(F)cccc3Cl)cc21 | 64% | 30 | 17* | 5%
Cc1cccc(OCC(=O)NC2CCCC2)c1 | 21% | 63 | 13 | u
CCC(=O)Nc1cc(C(=O)OC(C(=O)c2ccc(C)c(C)c2)c2ccccc2)ccc1C (configuration not stated) | 12µM* | -18 | 3 | 1.7µM*
SMILES | Pf growth 48h | Shiga toxin inh | Cycloheximide cs | Pf growth 96h
CCOC(=O)c1ccc(/C=C2/C=C(c3ccccc3)N(c3ccc(Cl)c(C(=O)O)c3)C2=O)cc1 | u | 10 | -2 | 13µM*
COc1cc(OC)cc(C(=O)Nc2ccc(Nc3ccccc3)cc2)c1 | 32% | 8 | 21 | -84%
CCCNC(=O)C(Cc1ccccc1)NC(=O)c1ccc(C(F)(F)F)cc1 (configuration not stated) | -26% | x | x | u
Cc1ccc(S(=O)(=O)N2CC3CCCC2C3)cc1 (configuration not stated) | 1.7µM* | 1 | -1 | -33%
COc1ccc(C2c3c(oc4ccc(Cl)cc4c3=O)C(=O)N2CCN2CCOCC2)cc1 (configuration not stated) | u | 32 | 13* | -27%
CCN(CC)S(=O)(=O)c1ccc(N/N=C/c2ccccc2OCC(=O)O)c([N+](=O)[O-])c1 | 10µM* | -12 | 2 | 1.7µM*
COc1ccc(-c2cn3c(C)c(C(=O)N4CCc5ccccc5C4)sc3n2)cc1 | -7% | -3 | -5 | u
CCOC(=O)C1=C(C)Nc2nc(C)nn2C1c1cc(OC)ccc1OC (configuration not stated) | 17% | -13 | -2 | 8.3µM*
O=C(COc1cccnc1[N+](=O)[O-])Nc1cccc(S(=O)(=O)N2CCOCC2)c1 | 34% | 9 | 4 | 10%
CCN(Cc1ccccc1)C(=O)c1cc2c(OC)c(OC)c(OC)cc2[nH]1 | x | -3 | 2 | 8.3µM*
CC(NC(=O)c1noc2c1CCCCC2)c1ccccc1 (configuration not stated) | 39% | 45* | 33* | u
CCCn1nc(NS(=O)(=O)c2cccc3nonc23)c2cc3ccccc3nc21 | 12% | -3 | -2 | 20%
CC(=O)c1cn(CCCOc2ccccc2)c2ccccc12 | u | 21 | 21* | 15%
Cc1c(C(=O)N2CCOCC2)sc2nc(-c3ccccc3)cn12 | x | 43* | 21* | x
C#CCOCCOCCOCCNc1nc(N2CCOCC2)nc(N2CCN(C(=O)[C@H](C)n3cc(CCCN=C(N)N)nn3)CC2)n1 | 19% | -11 | -3 | -23%
COc1ccc(C(=O)O/N=C(\N)Cc2ccc(Cl)c(Cl)c2)cc1OC | 4.1µM* | -1 | 7 | 17%
O=C(Nc1nccs1)c1cc([N+](=O)[O-])ccc1Cl | u | -4 | 3 | 30%
Nc1ccc(Sc2ccc([N+](=O)[O-])cc2)cc1 | -13% | 49 | -1 | 12µM*
Cc1ccc(OCC(=O)c2cc(C)n(-c3ccccc3)c2C)c([N+](=O)[O-])n1 | 33% | 64* | 46* | 28%
COc1ccc(-c2noc(CCCC(=O)Nc3ccc(C(N)=O)cc3)n2)cc1OC | u | 12 | 10 | u
O=C1CC(N(CCc2ccccc2)C(=S)Nc2ccccc2)C(=O)N1c1ccc(F)cc1 (configuration not stated) | u | 26 | -2 | u
COc1ccc(Cl)cc1NC(=O)CN(C)C(=O)Cn1cnc2c1c(=O)n(C)c(=O)n2C | 7% | x | x | 23%
O=C(O)c1ccc2c(=O)[nH]c(CCl)nc2c1 | u | -5 | 0 | 13µM*
Cc1cccc(NC(=O)c2ccc3nc(N4CCOCC4)sc3c2)c1C | u | 16* | 10 | u
CC(C)(c1ccccc1)c1ccc(OCCCNCCO)cc1 | x | 5 | 10 | 2.1µM*
O=C(NC1CCCCC1)C(c1cccs1)N(CCCN1CCOCC1)C(=O)c1ccc(-c2ccccc2)[nH]1 (configuration not stated) | 1.7µM* | 56* | 19* | 3%
Cc1ccc(N(CC(=O)N2CCOCC2)S(=O)(=O)c2ccccc2)cc1 | 33% | 13 | -1 | x
COc1cc(NC(=O)c2ccc(=O)[nH]n2)cc(OC)c1OC | 9% | 3 | 1 | 32%
